From PubChem BioAssay AID1063 (University of Pittsburgh Molecular Library Screening Center, 2008)
The whole screen tested about 200,000 compounds, of which about 18,000 (9%) were called active. The entries come from a sample that favours actives as a whole. Unmarked numbers belong to inactive results. Rule as the data show it: active = inhibition above about 50%; inactive = the rest.

Assay: Leishmania major promastigote growth inhibition, primary screen (AID 1063);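 also: promastigotes grown with compound for 44 hours at 28 °C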
Details: Leishmania major promastigotes, resazurin fluorescence viability; at 10 µM; stronger effect = higher value
With `Cc1c(C(=O)Nc2ccccc2)sc2nc3n(c(=O)c12)CCCCC3` the inhibition was 61.8% (active). `CC1CCCN(S(=O)(=O)c2ccc(C(=O)Nc3nnc(-c4ccncc4)o3)cc2)C1` (configuration not stated) showed an inhibition of 12.2%. With `CN1CCN(C(=O)N2c3ccccc3CCc3ccccc32)CC1` the inhibition was -0.1%. `CC1(C)CC(=O)c2ccc(O)cc2O1` gave an inhibition of -5.54%. Molecule `Brc1ccc(CSc2ccc(-c3ccco3)nn2)cc1` has an inhibition of 2%. For `Cc1cccc(NC(=S)NC23CN4CN(CN(C4)C2)C3)c1`, the inhibition was -0.78%. `Oc1ccc(-c2nncn2-c2ccccc2)cc1` showed an inhibition of -8.74%. For `COc1ccc(NS(=O)(=O)c2ccc(NC(=S)NC(=O)CC(C)C)cc2)cc1`, the inhibition was 96.7% (active). With `COC(=O)C1=CN(Cc2ccc(OC)c(OC)c2)C=C(C(=O)OC)C1c1cccs1` the inhibition was 100% (active). With `O=C(/C=C/c1ccccc1[N+](=O)[O-])NCC1CCCO1` (configuration not stated) the inhibition was 64.4% (active). Work on `CCOC(=O)N1CCC(=NNC(N)=O)CC1` yielded an inhibition of -11.1%. In the case of `Cc1cccc2nc(CSc3nc4[nH]ncc4c(=O)n3-c3cccc(Cl)c3)cc(=O)n12`, the inhibition is reported as 56.1% (active). `CCOC(=O)C1=C(CC)Nc2ccccc2N=C1N` gave an inhibition of -8.37%. `Cc1cc(=O)oc(C)c1C(=O)NCCN(C)Cc1ccccc1` showed an inhibition of 9.38%. With `O=c1c2sccc2nc(SCc2cc(=O)n3ccccc3n2)n1-c1ccc(Br)cc1` the inhibition was 12.1%. With `COc1cccc(C(=O)Nc2ccc(N3CCCC3)cc2)c1` the inhibition was 9.5%. `C=CCn1cc(C(=O)NCc2ccc(Cl)cc2)c(=O)c2cc(S(=O)(=O)N(CC)CC)ccc21` showed an inhibition of 13.9%. In the case of `Cc1cccc(NC(=S)Nc2ccc(Cl)c(Cl)c2)c1`, the inhibition is reported as 33.5%. With `O=C(CSc1nnc(Nc2ccccc2)s1)Nc1cccnc1Cl` the inhibition was 66.3% (active). `CCn1c(NC(=O)c2ccccc2)c(-c2cccs2)c(=O)c2ccccc21` gave an inhibition of 0.95%. In the case of `O=C(Nc1ccc2c(c1)OCCO2)C(c1ccc(F)cc1)N1CCCCC1` (configuration not stated), the inhibition is reported as 58.5% (active). For `Cc1[nH]n(-c2ccccc2)c(=O)c1/C=N/NC(=O)c1ccoc1C`, the inhibition was 96.8% (active). Work on `CCOC(=O)/C=c1\s/c(=C\c2ccc(C#N)cc2)c(=O)n1CC(=O)Nc1cccc(C)c1C` yielded an inhibition of -1.97%. For `Cc1cccc(OCC(=O)Nc2ccccc2F)c1`, the inhibition was 8.74%. `CCC(C)(C)NC(=O)CN(C(=O)C(=O)Nc1ccc2c(c1)OCCO2)C(C)(C)CC` gave an inhibition of 9.2%. Work on `Cc1ccccc1N1C(=O)C(Oc2ccc(Cl)cc2)C1CNCC1CCCO1` (configuration not stated) yielded an inhibition of 14.7%. For `N#CC1=C(N)N(c2ccccc2)C2=C(C(=O)CCC2)C1c1ccccc1` (configuration not stated), the inhibition was 69.2% (active). For `Cc1cccc(C)c1NC(=O)CSc1nnc(-c2ccccc2)n1Cc1ccc2c(c1)OCO2`, the inhibition was 53.4% (active). With `CC(C)CC[n+]1ccn(C2=C([O-])c3ccccc3C(=O)/C2=N\S(=O)(=O)c2ccccc2)c1` the inhibition was 77.1% (active). In the case of `COc1cccc(N(C(=O)C2COc3ccccc3O2)C(C(=O)NC2CCCCC2)c2ccc(O)cc2)c1` (configuration not stated), the inhibition is reported as 98.3% (active). `CCN(CC)c1ccc(C(=O)c2cnc(/N=C/N(C)C)s2)cc1` showed an inhibition of 0.96%. `O=C(O)/C=C\C(=O)Nc1ccc(OCc2ccccc2)cc1` showed an inhibition of -4.77%. `CN1CCN(CC(O)COCc2ccc3c(c2)OCO3)CC1` (configuration not stated) gave an inhibition of -2.38%. `C=CCc1cccc2cc(C(=O)NC3CCCC3)c(=O)oc12` showed an inhibition of 3.36%. `CC(O)c1nc2ccccc2n1Cc1ccc([N+](=O)[O-])cc1` (configuration not stated) gave an inhibition of -2.56%. With `CC(Sc1nnnn1C1CCCCC1)C(=O)O` (configuration not stated) the inhibition was -5.74%. With `CN(C)S(=O)(=O)c1cccc(NC(=S)NCc2ccc3c(c2)OCO3)c1` the inhibition was -0.11%. Molecule `COC(=O)C(=Nc1ccccc1)/C(C(=O)C(=O)N(C)c1ccccc1)=C(\O)c1ccc(Cl)cc1` has an inhibition of -4.81%. For `N=c1n(Cc2ccc(Cl)cc2)c2ccccc2n1CC(O)c1ccco1` (configuration not stated), the inhibition was 85.3% (active). With `COc1cccc2sc(N(CCCN(C)C)C(=O)C(c3ccccc3)c3ccccc3)nc12` the inhibition was 94.5% (active). With `CN1CCN(c2ccc(NC(=O)COc3ccc(Cl)cc3Cl)cc2)CC1` the inhibition was 98.7% (active). In the case of `COc1ccc(/C=C/CN2CCCC(C(=O)c3cc(F)ccc3F)C2)cc1` (configuration not stated), the inhibition is reported as 81.1% (active). With `O=C(O)c1cccc(S(=O)(=O)Nc2ccc(O)cc2Sc2nc3ccccc3s2)c1` the inhibition was 3.69%. `O=C1CCC(CCC(=O)N2CCCC(C(=O)c3ccc(Cl)cc3)C2)=NN1` (configuration not stated) showed an inhibition of -5.05%. `CCN(CC(=O)NCCc1ccccc1)S(=O)(=O)c1ccccc1` showed an inhibition of 5.3%. With `Cc1cc(C(C)(C)C)cc(S(=O)(=O)Nc2ccc(C(=O)O)cc2)c1C` the inhibition was -3.3%. `CCc1cc2c(=O)c(-c3nc4ccccc4n3C)c(CCCC(=O)O)oc2cc1OC(=O)C(C)(C)C` gave an inhibition of -1.6%. `O=c1cc(N2CCCCC2)c(-c2ccccc2)nn1Cc1cccc(F)c1` showed an inhibition of 16.7%. Work on `N=c1c2c3c(sc2ncn1N)CCCC3` yielded an inhibition of -4.1%. `COc1ccc(-c2csc3ncnc(Oc4ccc5c(C)cc(=O)oc5c4)c23)cc1` showed an inhibition of 16.6%. `CC(C)Nc1nnc(SCC(=O)/C=C2\N(C)c3ccccc3C2(C)C)s1` gave an inhibition of 2.98%. `COc1ccc(OCc2cn3c(C)cc(C)nc3n2)cc1` gave an inhibition of -3.26%. For `CCCCOc1ccc(CSC(=N)N)cc1[N+](=O)[O-]`, the inhibition was 100% (active). Work on `CCc1ccc(NC(=O)c2ccc(Cn3cc([N+](=O)[O-])cn3)cc2)cc1` yielded an inhibition of -3.55%. With `COc1ccc(CCNC(=O)CSc2nnc3ccc(-c4ccncc4)nn23)cc1` the inhibition was -2.23%. `Cc1cc(C2=NNC(=Nc3ccc(S(=O)(=O)N4CCOCC4)cc3)SC2)c(C)n1CC1CCCO1` (configuration not stated) showed an inhibition of -7.5%. Work on `C/C=C/C=C/C(=O)OCC(=O)Nc1ccc(Cl)cc1` yielded an inhibition of 0.85%. Work on `CCN(c1ccccc1)S(=O)(=O)c1ccc(N)cc1` yielded an inhibition of -4.44%. With `Cc1cccc(Nc2ccccc2C(=O)NCc2ccco2)c1C` the inhibition was 38.2%. `COCCNC(=O)C(c1ccc(O)cc1)N(C(=O)CCC(=O)Nc1nccs1)c1ccc(C)cc1` (configuration not stated) showed an inhibition of -10.6%. `CCOC(=O)c1ccc(NC(=O)c2cc(=O)[nH]c3ccccc23)cc1` showed an inhibition of -7.03%. `CC12CCC(C(=O)N(c3cccc(Cl)c3)C1=O)C2(C)C` (configuration not stated) gave an inhibition of -2.92%. Molecule `O=C(NCc1ccccc1)C1=C[C@H](C2CC2)C[C@H](OCc2ccc(CO)cc2)O1` has an inhibition of 6.42%. Work on `COc1ccc(C2CC(c3ccccc3)=NN2C(=O)COC(=O)COc2ccccc2)cc1` (configuration not stated) yielded an inhibition of 2.56%. In the case of `COc1ccc(CN2CCC(c3nc4ccc(Cl)cc4[nH]3)CC2)cc1`, the inhibition is reported as 95.6% (active). With `COCC(C)n1c(SCc2ccc(C(=O)OC)o2)nc2ccccc2c1=O` (configuration not stated) the inhibition was 89% (active). Work on `Cc1ccc(/C([O-])=C(/C(=S)NCc2ccco2)[n+]2ccccc2)cc1[N+](=O)[O-]` yielded an inhibition of -2.58%. `Cc1ccc(S(=O)(=O)NCCC(c2ccccc2)c2ccccc2)cc1C(=O)O` showed an inhibition of -13.6%. Work on `Cn1cccc1C(C#N)c1ccccc1C#N` (configuration not stated) yielded an inhibition of 4.16%. For `O=C(c1ccncc1)N1CCN(c2ccc3ccccc3n2)CC1`, the inhibition was -1.56%. `COc1cccc2cc(C(C)N(CCCN3CCOCC3)C(=O)Nc3ccc(Cl)cc3)oc12` (configuration not stated) gave an inhibition of 48.2%. With `O=C(O)/C=C/c1cn(-c2ccccc2)nc1-c1cccs1` the inhibition was -2.18%. Molecule `COc1ccc(CCNC(=O)CSc2nc(-c3ccc(OC)c(OC)c3)ccc2C#N)cc1` has an inhibition of 27.6%. `CC(C)Cn1c(N2CCN(C(=O)/C=C/c3ccccc3)CC2)nc2ccccc21` gave an inhibition of 5.8%. `COc1cc(NC(=O)c2cccnc2SC)cc(OC)c1` showed an inhibition of 1.73%. For `CN1/C(=C\C(=O)c2oc3ccccc3c2N)C(C)(C)c2ccccc21`, the inhibition was 5.73%. Molecule `Cc1cc(C)c2nc(SCC(=O)N(C)C3CCS(=O)(=O)C3)cc(C)c2c1` (configuration not stated) has an inhibition of 0.72%. `Cc1cc(C)cc(NC(=S)NCCCN2CCOCC2)c1` gave an inhibition of 11.8%. Work on `Cc1nn(-c2ccccc2)c(C)c1NC(=O)COc1ccc(Cl)cc1Cl` yielded an inhibition of 43.4%. For `O=C(c1cn2ccccc2n1)N1CCc2c([nH]c3ccccc23)C1c1ccccn1` (configuration not stated), the inhibition was 13.8%. With `O=C(CCc1ccccc1)NNC(=O)c1ccc(Br)cc1` the inhibition was -3.53%. `Cc1ccc(C(=O)Nc2cccc3ncccc23)cc1[N+](=O)[O-]` gave an inhibition of 0.51%. `O=C(Nc1ccc2cn[nH]c2c1)c1ccc(S(=O)(=O)N2CCOCC2)cc1` showed an inhibition of -3.16%. With `CS(=O)(=O)c1ccc2nc(NC(=O)c3ccc(Cl)nc3)sc2c1` the inhibition was 3.2%. Molecule `O=C(NNC(=O)c1ccc(Cl)cc1Cl)c1cccs1` has an inhibition of -10.1%. `[O-][n+]1c2c(nn1-c1ccc(Cl)c(Cl)c1)-c1nonc1CC2` gave an inhibition of 13.6%. With `Cc1cccc(-n2c(C)cc(/C=N\NC(=O)c3cccs3)c2C)c1` the inhibition was 17.2%. With `O=C(OCc1ccc([N+](=O)[O-])cc1)c1ccccn1` the inhibition was -0.28%. With `CCC1(CC)NC(=O)N(CC(=O)OCC(=O)NC(=O)c2ccccc2)C1=O` the inhibition was 10.3%. Molecule `COc1ccc(-c2nnc3ccc(SCc4ccccc4)nn23)cc1` has an inhibition of -3.51%. Work on `Cc1cccc(N(CC(=O)N2CCOCC2)S(C)(=O)=O)c1` yielded an inhibition of 0.32%. Work on `Cc1ccc(-c2nc(C#N)c(NCCCn3ccnc3)o2)cc1` yielded an inhibition of 2.16%. Work on `CCOc1ccc(S(=O)(=O)N(CC(=O)NCC(F)(F)F)Cc2ccco2)cc1` yielded an inhibition of -5.48%. `O=C(c1c(Cl)nc2sccn12)N1CCCc2ccccc21` gave an inhibition of -2.07%. Work on `Cc1ccc(C(=O)Cn2cccn2)cc1` yielded an inhibition of -1.93%. Work on `Cc1cccc(Cn2c(N3CCN(c4ccccc4)CC3)nc3c2c(=O)n(C)c(=O)n3C)c1` yielded an inhibition of -1.6%. For `COc1ccc([N+](=O)[O-])cc1N(CC(O)Cn1nnc2ccccc21)S(=O)(=O)c1ccc(C)cc1` (configuration not stated), the inhibition was 99% (active).
